Experimental data: PubChem BioAssay AID588855 (National Center for Advancing Translational Sciences (NCATS), 2011)
Among all 410,000 compounds or so, about 5,000 (1.2%) were called active. Roughly 13% stayed inconclusive and do not appear here. The call rests on the fitted dose curve; in most records, active means well fitted inhibition curve with a large enough effect; inconclusive means small, poorly fitted or top-dose-only effect; inactive means no such curve, though single readings can be large or run the other way. Only a selection was taken, and actives are over-represented in it overall.

Test: qHTS for Inhibitors of TGF-b; further: nearly all actives have a fitted effect of over 65% in size
Conditions: HepG2 CAGA-GFP TGF-b/SMAD3 reporter, GFP fluorescence, 18 h, TGF-beta stimulated, 500 pg/mL final; series mostly up to 46.1 µM; activity, negative = inhibition: at the top concentration
Outline: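 First, reporter cells (HEPG2 CAGA-GFP) rested 2 h at 37 degrees C. Next, compounds were pinned in and TGF-beta added to 500 pg/mL final. After 18 h, GFP was imaged per cell and summed per well.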
On the % scale 0 is the no-effect control and ±100 the full control effect; potency means the concentration at half of the fitted maximal effect.

activity, negative = inhibition, inactive:
CCC1=Nc2cc(C(=O)NCC(C)c3ccccc3)ccc2Sc2ccc(C)cc21 (stereo not drawn) 4.45%
CCOC(=O)c1c(S(=O)(=O)Nc2cccc(Cl)c2)c(C)n(C)c1C -1.47%
Cc1ccc(C)c(N2CCN(C(c3ccccc3)c3nnc(-c4ccccc4)o3)CC2)c1 (stereo not drawn) -6.53%
O=C(COC(=O)C1CCCO1)Nc1nc(-c2ccc(F)cc2)cs1 (stereo not drawn) -6.26%
CCN(c1ccc(Cl)cc1)S(=O)(=O)c1nnc(NC(=O)c2ccco2)s1 0%
COc1ccc(OCCCn2c(C)nc3cc(C)c(C)cc32)cc1 -10.2%
CC(=O)Nc1cnc(-c2ccc(O)cc2C)cn1 22.5%
O=C(NCCN1CCOCC1)c1ccc2c(c1)N(Cc1cccc(Cl)c1)C(=O)c1ccccc1S2(=O)=O -13.7%
COc1ccc(CCN2C(=O)C(C)=C(C)C2=O)cc1OC 1.46%
Cc1ccc(NC(=O)C2CCCN2S(=O)(=O)c2cccc3cccnc23)c(C)c1 (stereo not drawn) -4.43%
CCn1c2ccccc2c2cc(CC(N)=O)ccc21 10.2%
CC1=Nc2cc(C(=O)NCc3ccc(C)cc3)ccc2Sc2ccc(Cl)cc21 -12.7%
COc1c(Cl)cc(C(=O)N(Cc2ccccc2F)C2CCS(=O)(=O)C2)cc1Cl (stereo not drawn) -28.9%
CCN(CC)c1ccc(/C=C/c2c(C)cnc3ccc(C)cc23)cc1 -5.97%
CCOc1ccc(S(=O)(=O)c2cn(Cc3ccccc3)c3ccc(OCC)cc3c2=O)cc1 -14.2%
CC(C)C12CN3CC(C(C)C)(CN(C1)C3c1ccc(OCc3ccccc3)cc1)C2=O (stereo not drawn) 0.227%
COc1ccccc1NC(=O)CSc1oc(-c2ccco2)nc1S(=O)(=O)c1ccc(Br)cc1 -1.11%
COc1ccc(CCNC(=O)CCCCn2c(=O)c3ccccc3n(Cc3ccccc3)c2=O)cc1OC 4.39%
CCCCNC(=O)c1ccc2c(c1)NC(=O)C(C(C)C)N2 (stereo not drawn) -9.16%
O=C(NCc1ccc2c(c1)OCO2)C12CC3CC(CC(C3)C1)C2 -11.2%
Fc1ccc(-c2nc(Nc3cccc(Cl)c3)nc3c2COc2ccccc2-3)cc1 -2.73%
C/C(=N/Nc1ccc(Cl)cc1)c1cnnc(-c2ccccc2)n1 0.78%
SCc1nc2ccc(Cl)cc2[nH]1 -2.28%
Cc1cccc(NC(=O)C2CCN(S(=O)(=O)c3cccc4cccnc34)CC2)c1 -24.5%
Cc1ccc2c(=O)cc(C(=O)Nc3sc4c(c3C(=O)NCc3cccnc3)CCCC4)oc2c1 73.5%
CCCc1nn2c(=O)cc(COC(=O)c3ccc(NC(=O)C(C)Oc4ccccc4)cc3)nc2s1 (stereo not drawn) 23.2%
CCC(=O)N1CCc2cc(S(=O)(=O)NC(Cc3ccccc3)C(=O)NCc3ccc(C)cc3)ccc21 (stereo not drawn) -28.1%
CCOc1ccc(CNC(=O)c2ccc(CS(=O)c3ccccc3)o2)cc1 (stereo not drawn) -1.57%
CCOC(=O)Nc1ccc2c(c1)N(C(=O)CCN1CCN(CCO)CC1)c1ccccc1CC2 -2.31%
CCN(CC)C(=O)[C@H]1CC(CC(=O)NCc2ccco2)C(=O)N2CCc3c([nH]c4ccccc34)[C@]12C (stereo partly drawn) -5.13%
O=C(Nc1nnc(SCc2c(Cl)cccc2Cl)s1)c1cccc([N+](=O)[O-])c1 -25%
CCOC(=O)c1ccccc1NC(=O)c1nn(-c2ccc(OC)c(Cl)c2)c(=O)c2c1c1ccccc1n2C -24.8%
Cc1ccccc1-c1nc2scc(CCNC(=O)C(=O)Nc3ccc(F)cc3F)n2n1 -18.3%
COc1ccc(S(=O)(=O)c2c(Nc3cccc(Cl)c3)sc(C(=O)c3ccccc3)c2N)cc1 -24.8%
CC(C)Oc1ccc(NC(=O)c2cc3ccccc3o2)cc1 -3.52%
CC1CC(C)CN(CCOc2cccc3ccccc23)C1 (stereo not drawn) -4.16%
Cc1ccccc1Cn1c2ccccc2c2cnn(CC(=O)NCc3ccco3)c(=O)c21 -15%
COc1cccc(Nc2nc3ccccc3c3nncn23)c1 -9.39%
CN(Cc1ccccc1)C(=O)CSc1nc2ccccc2[nH]1 -5.19%
CCNC(=O)c1cc2n(n1)CCCN(Cc1ccc(C)cc1)C2=O -2.45%
COc1ccccc1N1CCN(C2C(=O)c3ccccc3N2C(C)=O)CC1 (stereo not drawn) 0%

Potency, active:
Cc1ccccc1NCC(=O)N/N=C\c1ccc([N+](=O)[O-])s1 11.2 µM
Cc1ccc(C)c(N2CCN(S(=O)(=O)c3ccc4c(c3)C(C(C)C)C(=O)N4)CC2)c1 (stereo not drawn) 15.8 µM
COc1cc(CC(=O)Nc2nc(-c3ccc(F)c(F)c3)cs2)cc(OC)c1OC 11.2 µM
C[C@@H](NC(=O)OC(C)(C)C)c1nnc(S(=O)(=O)Cc2ccccc2)o1 14.1 µM
COc1ccc(CNC(=O)C[C@H]2C[C@H](C(=O)N3CCOCC3)[C@@]3(CCC4CCCC4)c4[nH]c5ccc(Cl)cc5c4CCN3C2=O)cc1OC 1.78 µM
CC(C)C[C@H]1CNC(=S)N1C[C@H]1CCCN1C[C@H](Cc1ccc(O)cc1)N1C[C@H](Cc2ccc(O)cc2)N(CC2CCCCC2)C1=S 15.8 µM
CCCCOc1ccc(CN2C(=O)C(=O)c3cc(Br)cc(C)c32)cc1OC 10 µM
